According to the supplement of paper PMC3545927:
This is one part of the list. No count for the full screen is at hand.

B1: FS-2689 (peptide)
chain: CARKKKCKICAGNASASA
B2: HC2466 (peptide)
chain: CAMTPCSAHLAGNASASA
B3: HC2327 (peptide)
chain: CAEFPCHRPSAGNASASA
B4: HC1964 (peptide)
chain: CAEITTPCSGAGNASASA
B5: HC1863 (peptide)
chain: CATTACSGSWAGNASASA
B6: HC2495 (peptide)
chain: CASHPCSAHLAGNASASA
B7: HC768 (peptide)
chain: CASPPVVPQSAGNASASA
B8: FS-738 (peptide)
chain: CAYLSRVARSAGNASASA
B9: FS-897 (peptide)
chain: CAWRCRVARSAGNASASA
B10: FS-1080 (peptide)
chain: CASHAVVARSAGNASASA
B11: HC960 (peptide)
chain: CAAPPPSWDQAGNASASA
B12: HC536 (peptide)
chain: CALVILNAASAGNASASA
B13: HC2323 (peptide)
chain: CAEAPCHRPSAGNASASA
B14: HC1717 (peptide)
chain: CAMESCSQHLAGNASASA
B15: HC1891 (peptide)
chain: CATTPCSDSWAGNASASA
B16: HC1714 (peptide)
chain: CAMEKCSQHLAGNASASA
B17: FS-254 (peptide)
chain: CAIPARELRNAGNASASA
B18: HC562 (peptide)
chain: CALPQRAYALAGNASASA
B19: FS-136 (peptide)
chain: CALSIRDKRKAGNASASA
B20: HC899 (peptide)
chain: CALPQDAVSRAGNASASA
B21: FS-599 (peptide)
chain: CAIPARMKRAAGNASASA
B22: FS-1466 (peptide)
chain: CALSIRDARMAGNASASA

Molecular target: furin, P09958
Sequence (P09958 whole entry): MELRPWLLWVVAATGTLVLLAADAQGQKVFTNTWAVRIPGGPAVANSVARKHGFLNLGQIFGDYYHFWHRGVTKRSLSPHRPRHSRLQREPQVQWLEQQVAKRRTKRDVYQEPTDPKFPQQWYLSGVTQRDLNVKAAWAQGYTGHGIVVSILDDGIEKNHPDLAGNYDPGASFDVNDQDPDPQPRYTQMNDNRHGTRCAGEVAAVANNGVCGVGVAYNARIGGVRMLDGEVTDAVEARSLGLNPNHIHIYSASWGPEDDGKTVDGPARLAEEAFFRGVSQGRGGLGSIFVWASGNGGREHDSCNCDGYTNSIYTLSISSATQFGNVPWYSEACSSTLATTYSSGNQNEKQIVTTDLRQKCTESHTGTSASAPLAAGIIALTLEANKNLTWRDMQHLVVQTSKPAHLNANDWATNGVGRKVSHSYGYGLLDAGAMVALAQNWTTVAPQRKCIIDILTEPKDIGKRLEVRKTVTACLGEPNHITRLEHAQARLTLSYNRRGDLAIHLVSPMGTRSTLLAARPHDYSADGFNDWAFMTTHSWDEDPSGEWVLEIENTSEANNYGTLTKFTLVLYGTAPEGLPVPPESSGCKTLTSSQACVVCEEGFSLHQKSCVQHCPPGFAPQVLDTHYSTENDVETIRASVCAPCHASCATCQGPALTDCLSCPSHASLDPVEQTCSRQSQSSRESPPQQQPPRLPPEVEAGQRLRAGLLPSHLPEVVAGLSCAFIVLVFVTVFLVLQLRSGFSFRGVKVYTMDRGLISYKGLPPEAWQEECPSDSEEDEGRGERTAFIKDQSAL
Test: furin cleavage Z-score vs untreated control; higher = more cleavage, active = 3.5 or more, inactive = 1 or less, 8 variable residues between constant flanks
How it was run: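 Peptides 8 residues long, fused to a cDNA oligonucleotide, were fixed to magnetic beads by the N-terminus and exposed to purified furin. The 0.01 ml reactions contained 50 mM HEPES pH 7.5 with CaCl2 and NaCl at 1:10 enzyme:substrate and ran 7.5, 15 or 30 min. For the cleavage Z-score, log counts of sequenced released DNA were compared with furin-free reactions, lowess-adjusted and scaled by median absolute deviation.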

Sequence	furin cleavage Z-score (7.5 min)	furin cleavage Z-score (15 min)	furin cleavage Z-score (30 min)
B1	-0.917 (inactive)	-0.723 (inactive)	-0.00697 (inactive)
B2	-1.89 (inactive)	0.877 (inactive)	-0.495 (inactive)
B3	-0.796 (inactive)	-0.578 (inactive)	-1.81 (inactive)
B4	-1.53 (inactive)	-0.885 (inactive)	-1.78 (inactive)
B5	-0.8 (inactive)	-0.656 (inactive)	-0.444 (inactive)
B6	1.02	0.719 (inactive)	0.0481 (inactive)
B7	-0.954 (inactive)	0.785 (inactive)	-0.882 (inactive)
B8	9.42 (active)	9.32 (active)	8.94 (active)
B9	5.68 (active)	5.73 (active)	6.03 (active)
B10	4.85 (active)	4.91 (active)	5.66 (active)
B11	-0.113 (inactive)	-0.447 (inactive)	-0.277 (inactive)
B12	1.04	-0.834 (inactive)	0.192 (inactive)
B13	0.662 (inactive)	-0.37 (inactive)	-0.247 (inactive)
B14	0.437 (inactive)	1.13	-0.426 (inactive)
B15	-1.12 (inactive)	-0.376 (inactive)	-2.36 (inactive)
B16	1.25	0.88 (inactive)	0.181 (inactive)
B17	1.11	0.407 (inactive)	-8.8e-05 (inactive)
B18	-0.111 (inactive)	0.523 (inactive)	0.909 (inactive)
B19	4.28 (active)	3.15	5.72 (active)
B20	0.79 (inactive)	-0.97 (inactive)	-1.66 (inactive)
B21	10.3 (active)	9.08 (active)	8.29 (active)
B22	-0.476 (inactive)	0.981 (inactive)	-0.151 (inactive)
